Assay results taken from PubChem BioAssay (Tox21).
Records with an inconclusive call do not appear. Some structures have more than one record in an assay (separate samples or runs), and their calls can disagree. Activity calls are given as the source filed them. Calls follow the shape of the dose curve; as a rule, active = well fitted activation curve with a large enough effect in the repeat runs; inconclusive = weak or mixed curves; inactive = flat fitted curve, though single readings scatter.

Assay: A CellTox Green Cytotoxicity Assay to monitor cytotoxicity in HEK293 cells - 8 hour (AID 1224884); also: nearly all actives have a fitted effect of over 35% in size
Details: CellTox Green fluorescence; series mostly up to 76.8 µM; cytotoxicity increase: at the top concentration
Excerpt: National Center for Advancing Translational Sciences [NCATS]
NIH Chemical Genomics Center [NCGC]
U.S. Environmental Protection Agency [EPA]
National Institutes of Environmental Health Sciences [NIEHS]
National Toxicology Program [NTP]
Cell-based models are critical for drug discovery. Determining the natural cytotoxic effects resulting from test compounds is an essential research activity. A CellTox Green Cytotoxicity Assay to monitor cytotoxicity in real time of continues cell culture during 40 hours of the compound treatment was used to screen Tox21 10K library compounds in Hek293 cells. CellTox Green Cytotoxicity Assay is a nonlytic, homogeneous, biofluorescent method to measure cytotoxicity in cell culture after experimental manipulation. The assay system uses a proprietary asymmetric cyanine dye that is excluded from viable cells but preferentially stains the dead cell's DNA. […] Viable cells produce no appreciable increases in fluorescence. Therefore, the fluorescence signal produced by the binding interaction with dead cell DNA is proportional to cytotoxicity.
The mixture of Hek293 cell suspension and reagents were dispensed at 600cells/6 ul/well in 1536-well tissue culture treated black solid bottom plates using a Multidrop dispenser. After the assay plates were incubated at a 37 C/5% CO2 incubator for 5 hours, 23 nL of compounds dissolved in DMSO, positive and negative controls was transferred to the assay plate by a pintool work station. The plates were incubated at 37 C for 40 hours. The fluorescence intensity were measured at 0h, 8h, 16h, 24h, 32h and 40h time points using ViewLux plate reader during compound treatment.
% is scaled to controls: 0 for no effect and ±100 for the full control effect; potency is read from the fitted curve at half-maximal effect.

Row | Structure (SMILES) | cytotoxicity increase | Potency
1 | O=C(CCCN1CCC2(CC1)C(=O)NCN2c1ccccc1)c1ccc(F)cc1 | -8.61% [at 35.3 µM] (inactive) | 
2 | CNC(C)Cc1ccc2c(c1)OCO2 (stereo not given) | 7.87% (inactive) | 
3 | CC(C)CC(C)(c1ccc(O)cc1)c1ccc(O)cc1 |  | 24.6 µM (active) and inactive
4 | CN(CCCC(O)c1cccnc1)N=O (stereo not given) | -0.595% (inactive) | 
5 | CCCCN(CCCC)C(=S)[S-].CCCCN(CCCC)C(=S)[S-].[Zn+2] | 12.9% (inactive) | 
6 | CN(C)C(=S)[S-].CN(C)C(=S)[S-].[Cu+2] | -12.4% [at 15.8 µM] (inactive) | 
7 | CCCCCCCCCCCCCCC(Br)C(=O)O (stereo not given) | -0.638% (inactive) | 
8 | N#C/C=C/c1ccccc1 | 4.11% (inactive) | 
9 | CC[C@H](C)[C@H]1O[C@]2(C=C[C@@H]1C)C[C@@H]1C[C@@H](C/C=C(\C)[C@@H](O[C@H]3C[C@H](OC)[C@@H](O[C@H]4C[C@H](OC)[C@@H](O)[C@H](C)O4)[C@H](C)O3)[C@@H](C)/C=C/C=C3\CO[C@@H]4[C@H](O)C(C)=C[C@@H](C(=O)O1)[C@]34O)O2 | 16.8% [at 35.3 µM] (inactive) | 
10 | CC(C)N1C(=O)N(c2ccccc2)CSC1=NC(C)(C)C | 14.5% (inactive) | 
11 | ClCc1ccccc1CCl | 8.9% (inactive) | 
12 | COP(=S)(OC)Oc1cc(Cl)c(Br)cc1Cl | 7.91% (inactive) | 
13 | Cc1cc(C)cc(OP(=O)(Oc2cc(C)cc(C)c2)Oc2cc(C)cc(C)c2)c1 | -0.737% (inactive) | 
14 | c1ccc(OCC2CO2)cc1 (stereo not given) | -11.7% (inactive) | 
15 | ClC1=C(Cl)[C@]2(Cl)[C@@H]3[C@@H](Cl)[C@H](Cl)C[C@@H]3[C@@]1(Cl)C2(Cl)Cl | -15.9% (inactive) | 
16 | CC(C)[C@H](C(=O)OC(C#N)c1cccc(Oc2ccccc2)c1)c1ccc(OC(F)F)cc1 (stereo not given in full) | -12.5% (inactive) | 
17 | c1ccc(Nc2ccc3ccccc3c2)cc1 |  | inactive
18 | COCC(=O)N(c1c(C)cccc1C)[C@H](C)C(=O)OC | -2.3% (inactive) | 
19 | Oc1c(Cl)c(Cl)cc(Cl)c1Cl | 21.3% (inactive) | 
20 | C[C@H]1CC[C@@H]2[C@@H](C)[C@H]3[C@H](C[C@H]4[C@@H]5CC=C6CC(O[C@@H]7O[C@H](CO)[C@H](O)[C@H](O[C@@H]8O[C@H](CO)[C@@H](O)[C@H](O)[C@H]8O)[C@H]7O[C@H]7O[C@@H](C)[C@H](O)[C@@H](O)[C@H]7O)CC[C@]6(C)[C@H]5CC[C@]34C)N2C1 (stereo not given in full) |  | 12.7 µM (active)

Row | Structure (SMILES) | cytotoxicity increase | Potency
21 | Cc1cc(C)c(C2=C(OC(=O)CC(C)(C)C)C3(CCCC3)OC2=O)c(C)c1 | 1.61% (inactive) | 
22 | CCOP(=S)(OCC)SCS(=O)(=O)C(C)(C)C | 3.5% (inactive) | 
23 | N#Cc1ccccc1N | -1.04% (inactive) | 
24 | CC(C)(C)C(O)C(Oc1ccc(-c2ccccc2)cc1)n1cncn1 (stereo not given) | -5.26% (inactive) | 
25 | Clc1ccc(Oc2ccccc2)cc1 | -3.39% (inactive) | 
26 | N#CCCSCCC#N | 4.98% (inactive) | 
27 | CCCCCCCCCCBr | -6.77% (inactive) | 
28 | COC[C@H](C)N(C(=O)CCl)c1c(C)csc1C | 10.4% (inactive) | 
29 | Cn1[nH]nnc1=S | -1.37% (inactive) | 
30 | O=C1C=CC(=O)c2ccccc21 | 7.04% (inactive) | 
31 | COc1ccc([N+](=O)[O-])cc1O | -0.723% [at 35.3 µM] (inactive) | 
32 | CN(CCCC(=O)c1cccnc1)N=O | -11.4% (inactive) | 
33 | CCS(=O)(=O)c1cccnc1S(=O)(=O)NC(=O)Nc1nc(OC)cc(OC)n1 | -12.4% (inactive) | 
34 | C[C@]12CC[C@@H]3c4ccc(OC(=O)N(CCCl)CCCl)cc4CC[C@H]3[C@@H]1CC[C@@H]2O | 0.0682% [at 35.3 µM] (inactive) | 
35 | Cc1cc(Cl)ccc1O[C@H](C)C(=O)O | -13.8% (inactive) | 
36 | CCc1ccccc1C | 12% (inactive) | 
37 | COc1ccc(/C(=C/C(=O)N2CCOCC2)c2ccc(Cl)cc2)cc1OC | -10.8% (inactive) | 
38 | C=CCOC(N)=O | 10.8% (inactive) | 
39 | COc1cccc(C(=O)CCN[C@@H](C)[C@H](O)c2ccccc2)c1 | 11.6% [at 35.3 µM] (inactive) | 
40 | Clc1ccc(C(c2ccccc2Cl)C(Cl)(Cl)Cl)cc1 (stereo not given) | -7.38% [at 35.3 µM] (inactive) | 
